Assay outcomes: PubChem BioAssay, National Center for Advancing Translational Sciences (NCATS)
The list is not random: actives were taken first. Their share in the collection is about 0.9%.
A488 autofl: compound autofluorescence in A488 spectral region | max dye equivalency, M | 59,000 tested, 0.1% active | compound autofluorescence, A488 spectral region, dye equivalency; Compound Type: qHTS ECL - MLSMR
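Intrinsic compound fluorescence is measured in 100 mM Tris buffer at pH 8.0 following 15 min incubation at room temperature. Intensities at 480 nm excitation/540 nm emission are calibrated to an on-plate A488 concentration series, giving dye-equivalent concentrations.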
Resorufin autofl: compounds fluorescent in resorufin spectral region | AID 588 | Compound fluorescence, resorufin region 547/598 nm, buffer; hits give high values | 59,000 tested, 0.04% active | max dye-equivalent concentration, M
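Dye-equivalent concentration values derive from comparing each well's 547/598 nm fluorescence against resorufin standards included on every plate. Incubation was 15 min at room temperature in 100 mM Tris, pH 8.0.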
Rhodamine autofl: compound fluoresces in the rhodamine spectral region; max dye-equivalent concentration, M; AID 594; 59,000 tested, 0.05% active; Rhodamine-region fluorescence, 547/598 nm, Tris buffer; hits give high values; in the data active = max dye-equivalent concentration above about 11 nM; inconclusive = between about 1.1 nM and that limit
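Intensities are converted to rhodamine-equivalent concentration using a six-point rhodamine standard on each plate. Compounds sit 15 min at room temperature in 100 mM Tris buffer, pH 8.0; read uses the 547/598 nm excitation/emission pair.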
Fluorescein autfl: fluorescein region autofluorescence; Compound autofluorescence, 480/540 nm, fluorescein-equivalent; hits give high values; max fluorescein-equivalent concentration, M; 59,000 tested, 0.91% active; AID 593; in the data active = max fluorescein-equivalent concentration above about 10 nM; inconclusive = between about 1.1 nM and that limit
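Values reflect compound autofluorescence, normalized to fluorescein on the same plate and reported at each tested concentration. Conditions: 100 mM Tris pH 8.0, room temperature, 15 min, excitation 480 nm, emission 540 nm.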
Texas Red fluor: compound fluoresces in the Texas Red spectral region. Compound fluorescence, Texas Red channel, 547/618 nm; hits give high values. max dye-equivalent concentration, M. 59,000 tested, 0.06% active. AID 587; in the data active = max dye-equivalent concentration above about 10 nM; inconclusive = between about 1.1 nM and that limit
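Fluorescence at ex 547/em 618 nm, normalized against an on-plate Texas Red standard series to give dye-equivalent concentration per compound concentration. Buffer 100 mM Tris, pH 8.0; 15 min RT incubation before CCD imaging.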
A647 autofl: compound fluoresces in the A647 spectral region. max dye-equivalent concentration, M. AID 592. Compound fluorescence, A647 channel (570/671 nm), Tris buffer. 59,000 tested, under 10 active;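 also: values scaled relative to a standard on each plate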
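Fluorescence read (570 nm ex, 671 nm em) after 15 min RT incubation of compounds in 100 mM Tris buffer, pH 8.0; values expressed as dye-equivalent concentration against a six-point A647 standard series on each plate.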
Starred values were filed as active, the others as inactive; i = inactive; ? = inconclusive; ! = a repeat was not active. Unless noted, no rule for the calls is given here.

SMILES | A488 autofl | Resorufin autofl | Rhodamine autofl | Fluorescein autfl | Texas Red fluor | A647 autofl
COC(=O)c1c(C)ccc2c(O)c3c(cc12)C(=O)c1c2c(cc(O)c1C3=O)[C@@]1(C)O[C@@](C)(O2)[C@@H](O)[C@H](N(C)C)[C@H]1O | i | i | i | ? | i | 1.52e-08
CC(C)[C@H]1C(=O)N2CCC[C@H]2[C@]2(O)O[C@](NC(=O)[C@@H]3C=C4c5cccc6[nH]cc(c56)C[C@H]4N(C)C3)(C(C)C)C(=O)N12 | ? | i | i | 5.32e-08M* | i | 1e-09
O=C(O)c1ccccc1-c1c2cc(Br)c(=O)cc-2oc2[c]([Hg])c(O)c(Br)cc12 | 7.81e-07M* | 2.93e-07M* | 3.84e-07M* | 1.71e-05M* | 1.46e-08M* | 2.79e-08
CCN(CC)C(=O)N[C@@H]1C[C@H]2c3cccc4[nH]cc(c34)C[C@@H]2N(C)C1 | i | i | i | ? | i | 1.13e-08
COc1ccc2c(c1O)-c1cccc3c1[C@H](C2)N(C)CC3 | i | i | i | ? | ? | 1e-09
NCCP(=O)(O)O | i | i | i | i | i | 2.54e-08
CN1CC=C2C(C#N)=C(N)C(C#N)(C#N)C(c3ccncc3)C2C1 (configuration not stated) | ? | i | i | 4.17e-08M* | ? | 1e-09
CC[C@@H](CO)NC(=O)[C@@H]1C=C2c3cccc4c3c(cn4C)C[C@H]2N(C)C1 | ? | i | i | 4.77e-08M* | i | 1e-09
CC(C)[C@@]1(NC(=O)[C@@H]2C[C@@H]3c4cccc5[nH]cc(c45)C[C@H]3N(C)C2)O[C@@]2(O)[C@@H]3CCCN3C(=O)[C@H](Cc3ccccc3)N2C1=O | i | i | i | ? | i | 1e-09
C[C@H]1CC[C@@H]2[C@@H](C)C(=O)O[C@H]3O[C@@]4(C)CC[C@@H]1[C@]32OO4 | i | i | i | i | i | 8.6e-09
CCn1nc(-c2ccccc2)nc2c(=O)n(C)c(=O)nc1-2 | 1.08e-08M* | i | i | 1.78e-07M* | i | 1.87e-08
CC(C)[C@@]1(NC(=O)[C@H]2C[C@H]3c4cccc5[nH]cc(c45)C[C@@H]3N(C)C2)O[C@]2(O)[C@H]3CCCN3C(=O)[C@H](Cc3ccccc3)N2C1=O | i | i | i | ? | i | 2.5e-08
O=C(Cn1ncc2c3ccccc3n(Cc3cccc(Cl)c3)c2c1=O)N1CCC2(CC1)OCCO2 | ? | i | i | 2.51e-08M* | ? | 1e-09
N#C/C(=C\c1ccc(O)c(O)c1)C(N)=S | i | i | i | 2.54e-08M* | ? | 1.03e-08
CC(C)[C@@]1(NC(=O)[C@@H]2C=C3c4cccc5[nH]cc(c45)C[C@H]3N(C)C2)O[C@@]2(O)[C@@H]3CCCN3C(=O)[C@H](Cc3ccccc3)N2C1=O | ? | i | i | 3.76e-08M* | i | 1e-09
CC(=O)[C@@H]1CC[C@@H]2[C@H]3CC[C@H]4C[C@@H](O)CC[C@]4(C)[C@@H]3C(=O)C[C@]21C | i | i | i | ? | i | 4.78e-08
CN[C@H]1[C@H](C)O[C@@H](O[C@@H]2C/C=C(/C)C/C(C)=C\C=C/CC[C@@H](C)CNC(=O)/C=C\C=C/[C@H]2C)C[C@@H]1O | i | i | i | i | ? | 4.1e-09
CN1C[C@H](CO)C=C2c3cccc4[nH]cc(c34)C[C@@H]21 | i | i | i | 2.68e-08M* | i | 2.9e-09
CCOC(=O)c1ccc(NC(=O)c2c(O)[nH]c(=O)[nH]c2=O)cc1 | 2.34e-06M* | i | ? | 4.06e-05M* | ? | 1e-09
COc1cccc2c1C(=O)c1c(O)c3c(c(O)c1C2=O)C[C@](O)(/C(C)=N\O)C[C@@H]3O[C@H]1C[C@H](N)[C@@H](O)[C@H](C)O1 | ? | 1.72e-08M* | 2.98e-08M* | 7.63e-08M* | 1.89e-08M* | 1e-09
COc1ccc(Cn2c(N)c(C(=O)NCc3ccco3)c3nc4ccccc4nc32)cc1OC | i | i | i | ? | i | 1.36e-08
CCN1C[C@]2(C)CC[C@@H](O)[C@]34[C@@H]5CC6[C@@H](OC)C[C@@](O)([C@H]5[C@@H]6O)[C@@H](C[C@@H]23)[C@H]14 | i | i | i | ? | ? | 1.44e-08
CC[C@H](CO)NC(=O)[C@H]1C=C2c3cccc4[nH]cc(c34)C[C@H]2N(C)C1 | i | i | i | ? | i | 1e-09
CC1=NCCc2c1[nH]c1cc(O)ccc21 | 4.51e-07M*! | i | ? | 2.06e-07M* | i | 1.29e-08
